The results in this text go back to PubChem BioAssay (NCATS).

Each structure is given as a SMILES string. Inconclusive results are not listed. Where a call stands in place of a potency, no number is given. Activity calls are given as the source filed them. Calls follow the shape of the dose curve; as a rule, active = well fitted inhibition curve with a large enough effect; inconclusive = small, poorly fitted or top-dose-only effect; inactive = no such curve, though single readings can be large or run the other way.
Potency is read from the fitted curve at half-maximal effect.

Calcium and integrin-binding protein 1 (Homo sapiens), sequence (Q99828 whole entry, looked up): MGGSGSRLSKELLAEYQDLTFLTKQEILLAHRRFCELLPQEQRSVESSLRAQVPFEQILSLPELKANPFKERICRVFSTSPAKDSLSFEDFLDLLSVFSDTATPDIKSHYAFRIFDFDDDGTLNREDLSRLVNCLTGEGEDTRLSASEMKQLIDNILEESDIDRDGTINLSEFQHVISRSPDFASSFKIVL

The assay deals with Calcium and integrin-binding protein 1 (Homo sapiens) (UniProt Q99828). The assay is described as follows: Confirmatory qHTS for Identification of Calcium Integrin Binding Protein 1 (CIB1) Competitor (AID 1508617). Also: nearly all actives have a fitted effect of over 65% in size. As to conditions: CIB1 binding competition assay, biochemical qHTS; series mostly up to 114 µM. In a few lines:
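Fluorescence polarization competition: CIB1-GST (1 uM final) in 5 mM HEPES pH 7.4, 125 mM NaCl, 5 mM CaCl2, 0.01% Tween20 preincubated 15 min RT with compound (up to 114 uM), then FITC-alphaIIb peptide (100 nM) added, 15 min RT.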
For `CC(=O)NC(c1cccs1)c1cc(Br)c2cccnc2c1O` (configuration not stated), the Potency result is “inactive”.

Consider `O=S(=O)(Nc1nccs1)c1ccc(Nc2nc(-c3ccccc3)cs2)cc1`, for which the Potency is 50.1 µM (active).

On to `N#Cc1ccc(NS(=O)(=O)c2ccc(NC(=O)Cc3ccc(Cl)c(Cl)c3)cc2)cc1`, for which the Potency entry is “inactive”.

For `C/C(=C\c1ccc2c(c1)OCO2)C1Nc2cccc3cccc(c23)N1`, the Potency result is “inactive”.

As for `O=[S+]([O-])(NCc1nccs1)c1ccc(Nc2nc(-c3ccccc3)cs2)cc1`, the Potency was 50.1 µM (active).

As to `O=C(O)c1ccccc1SC1=NS(=O)(=O)c2ccccc21`, the Potency result is “inactive”.

As for `Cc1ccc(CNc2ncnc3ccc(-c4ccc([C@@H](C)O)o4)cc23)o1`, the Potency entry was “inactive”.

As for `O=C(NNC(=O)c1nc2ccccc2[nH]1)OCc1ccccc1`, the Potency entry was “inactive”.

For the compound `NC[C@@H](O)c1ccc(O)c(O)c1`, the Potency entry was “inactive”.

For the compound `N#Cc1ccc(NS(=O)(=O)c2ccc(NC(=O)Cc3ccc(F)c(Cl)c3)cc2)cc1`, the Potency entry is “inactive”.

Turning to `NC(=O)C1CCN(c2ncc(Br)s2)CC1`, the Potency is 50.1 µM (active).

As for `CN(C(=O)c1cccs1)c1cccnc1`, the Potency is 31.6 µM (active).

Turning to `CC1(C)OB(c2ccc(O)c3ncc(N4CCNCC4)cc23)OC1(C)C`, the Potency is 31.6 µM (active).

As to `Cc1ccc(S(=O)(=O)Nc2cc3c(cc2C(=O)Nc2nc(-c4ccccc4)cs2)OCO3)cc1`, the Potency result is “inactive”.

For the compound `O=C(O)c1ccc(O)c2ncc(-c3n[nH]nc3-c3ccccc3)cc12`, the Potency entry is “inactive”.

Turning to `N#Cc1ccc(N[S+](=O)([O-])c2ccc(Nc3nc(-c4ccccc4)cs3)cc2)cc1`, the Potency was 44.7 µM (active).

`NS(=O)(=O)c1ccc(Nc2nc(-c3ccccc3)cs2)cc1`: the Potency was 50.1 µM (active).
